The values below come from PubChem BioAssay (NCI).

The panel holds about 83,000 compounds, 20% with a hit somewhere; the sample as a whole holds those more often.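 96-well plates, one dose, 48 hours. Percent growth reported; active if below 10.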 Values without a mark were called inactive. Activity calls are given as the source filed them.

This assay deals with HCT-15 colon. In words: NCI-60 one-dose screen, 48 h (100 = growth as untreated, 0 = no growth, -100 = all killed). Particulars: 10 µM unless noted. How it is done: Growth inhibition of the HCT-15 human tumor cell line is measured as a screen for anti-cancer activity. Cells are grown in 96 well plates and exposed to the test compound for 48 hours. Compounds are tested at a single concentration, which is 10^-5 M for most compounds. The reported endpoint is percent growth (GI% or GIPRCNT), where numbers from 0 - 100% represent growth inhibition, and numbers from -100% - 0 represent cell death. For example, a value of 40 represents 60% growth inhibition. A value of 0 means no net growth occurred over the course of the experiment. A value of -40 indicates 40% of cells at the beginning of the experiment died by the end of the experiment. A value of -100 means all cells are dead at the end of the experiment.
NCI-60 Human Tumor Cell Lines Screen was performed using the standard one-dose NCI protocol, which is described in more detail at https://dtp.cancer.gov/discovery_development/nci-60/default.htm.
Compounds with GIPRCNT values below 10 were considered active. Activity score was based on GIPRCNT using the following formula: […]
Score is 0 for GIPRCNT values of 100 or above, 50 for GIPRCNT values of 0, and 100 for GIPRCNT values of -100.
With `COc1cc(/C=C/c2ccc3c(Br)cc(Br)c(O)c3n2)ccc1O`, the growth is 27.6%.

Regarding `CN1CCN(Cc2ccc(NC(=O)c3ccc(C#N)c(C#Cc4cnc(N)c5ncccc45)c3)cc2C(F)(F)F)CC1`, the growth was 1.93% (active).

With `CCC(C)C1NC(=O)c2nc(oc2-c2ccccc2)-c2csc(n2)-c2csc(n2)-c2nc(oc2C)-c2coc(n2)CNC(=O)C(C(C)CC)NC1=O` (stereo not given), the growth is -77.7% (active).

In the case of `Cc1cc(C)c2c(n1)sc1c(Nc3ccc(OCc4ccccc4)cc3)ncnc12`, the growth was 100%.

Consider `CCN1CCN(Cc2ccc(NC(=O)c3nc4ccc5[nH]ncc5c4c4c3CCCC4)cc2C(F)(F)F)CC1`, for which the growth is -47.8% (active).

Turning to `C#CC[C@@H]1C[C@]2(C)[C@H]3CC=C4[C@H]5[C@@H](C)[C@H](C)CC[C@]5(C(=O)NCCCCCCCCN)CC[C@@]4(C)[C@]3(C)CC[C@H]2C(C)(C)[C@H]1OC(C)=O`, the growth was -62.1% (active).

Consider `COc1ccc(/C=C(/C(=O)N2CCN(c3ccccc3)CC2)c2cc(OC)c(OC)c(OC)c2)cc1N`, for which the growth was 14.6%.

Consider `O=C(CI)NCCNc1cccc2c(S(=O)(=O)O)cccc12`, for which the growth is 98.6%.

In the case of `Cc1ccc(NC(=O)c2nc(S(C)=O)oc2-c2ccc(F)cc2)cc1Nc1nccc(-c2cccnc2)n1` (stereo not given), the growth is 0.45% (active).

For the compound `O=C(O)C1[S][Sb]([CH](C(=O)O)[CH](C(=O)O)[Sb]2[S]C(C(=O)O)C(C(=O)O)[S]2)[S]C1C(=O)O` (stereo not given), the growth was 87.6%.

`CC1CN(CCCOC(=O)Nc2ccc(Cl)cc2)CCN1C(C)(C)C` (stereo not given): the growth was 114%.

On to `CCOC(=O)c1ccc(NC(=O)NC2=NCCS2)cc1`, for which the growth was 59.3%.

Regarding `O=C(Nc1ccc(Oc2ccc(NC(=O)Nc3ccccc3Cl)cc2)cc1)Nc1ccccc1Cl`, the growth is 38.9%.

In the case of `O=C(Nc1ccccc1Cl)Oc1ccc2ccccc2c1`, the growth was 99.2%.

In the case of `NNC(=O)Cc1ccccc1`, the growth is 82.7%.

Regarding `COc1ccc2cc(-c3nc(C)c(C(C)=O)c(-c4ccc(C)cc4)n3)ccc2c1`, the growth was 88.2%.

For the compound `C/C(=N\NC(=S)Nc1ccccc1)c1ccccn1`, the growth is 28.1%.

With `O=c1cc(-c2ccc3c(c2)OCCO3)oc2cc(Cl)ccc12`, the growth is 74.5%.

For the compound `COc1cc2nccc(Oc3ccc(NC(=O)C4(C(=O)Nc5ccc(F)cc5)CC4)cc3)c2cc1O`, the growth was 61.8%.

On to `SCc1ccc(CS)cc1`, for which the growth was 105%.

For `c1ccc(C2=Nc3ccccc3SC2)cc1`, the growth is 105%.

With `COc1cccc(Cn2c(-c3nonc3NC(C)=O)nc3ccccc32)c1`, the growth was 34.9%.

Take `COc1ccc(/C(=C\c2cc(OC)c(OC)c(OC)c2)C(=O)N2CCN(c3ccccc3)CC2)cc1O`: the growth is 97.2%.

For `CCCCCNCCCCCNc1cc(OC)cc2cccnc12`, the growth was 88.6%.

As for `COc1ccc2nc(C)cc(Nc3ccccc3O)c2c1`, the growth was 32.8%.

Consider `COc1ccc(-c2nsc3c2NC(=O)CC3c2ccc3c(c2)OCO3)cc1` (stereo not given), for which the growth is 29.4%.

Turning to `CO[C@@]12[C@@H]3NC3CN1C1=C(C(=O)C(N)=C(C)C1=O)[C@@H]2COC(N)=O` (stereo not given in full), the growth is 26.4%.

For the compound `CN1CCN(c2ccc(N3Cc4ccccc4OC4=C3C(=O)c3c(O)ccc(O)c3C4=O)cn2)CC1`, the growth was -74.9% (active).

Take `COc1ccc(/C=C(/C(=O)N2CCN(c3ccccc3)CC2)c2cc(OC)c(OC)c(OC)c2)cc1O`: the growth is 12.8%.

Turning to `O=C(NCCNC(=O)c1cc(S(=O)(=O)NCCc2ccccc2)c(O)c(O)c1O)c1cc(S(=O)(=O)NCCc2ccccc2)c(O)c(O)c1O`, the growth is 40.5%.

Consider `CC(=O)O[C@H]1[C@H](CC#CC#CC[C@@H]2C[C@]3(C)[C@H]4CC=C5[C@H]6[C@@H](C)[C@H](C)CC[C@]6(C(=O)NCCCCCCCCN)CC[C@@]5(C)[C@]4(C)CC[C@H]3C(C)(C)[C@H]2OC(C)=O)C[C@]2(C)[C@H]3CC=C4[C@H]5[C@@H](C)[C@H](C)CC[C@]5(C(=O)NCCCCCCCCN)CC[C@@]4(C)[C@]3(C)CC[C@H]2C1(C)C`, for which the growth was 108%.

For the compound `COc1cc(C2CC(c3cccc(Nc4ccnc5cc(Cl)ccc45)c3)=NN2c2ccc(Cl)cc2)cc(OC)c1OC` (stereo not given), the growth was 54.2%.

In the case of `O=C(/C=C/c1ccccc1)C(Br)C(Br)c1ccccc1` (stereo not given), the growth was -32.7% (active).

With `CC1(C)C(N(O)C(=O)Nc2ccc(Cl)cc2)N(c2ccc(Cl)cc2)C(=O)N1CC(=O)N/N=C/C=C/c1ccc([N+](=O)[O-])o1` (stereo not given), the growth is 37.5%.

On to `Cn1nc(C(F)(F)F)cc1-c1c[nH]c(OCc2ccc(Cl)cc2)c(-c2ccc(Cl)c(C(F)(F)F)c2)c1=O`, for which the growth was 6.6% (active).

With `CNC(=O)c1cc(Oc2ccc(NC(=O)c3[nH]c(SC)nc3-c3ccc(F)cc3)cc2)ccn1`, the growth was 72.5%.

Regarding `O=C(c1ccc(C(F)(F)F)c(Cl)c1)N(Cc1ccc(Cl)cc1)c1ccc(-c2cc(C(F)(F)F)[nH]n2)c(O)c1`, the growth was 7.04% (active).

Turning to `COc1ccc2c(c1)N(CCO)C1=C(C(=O)OC1)C2c1cccc(Br)c1` (stereo not given), the growth is 7.92% (active).

With `NS(=O)(=O)c1ccc(N2N=C(c3ccc(Br)cc3)CC2c2cn(-c3ccccc3)nc2-c2ccc(Cl)cc2)cc1` (stereo not given), the growth was 78.7%.

Consider `O=C(Nc1ccc(Cl)c(C(F)(F)F)c1)c1ccc(Nc2ccc(Cl)nn2)cc1`, for which the growth is 46.4%.
